Among the data in paper PMC7862700, “An all-to-all approach to the identification of sequence-specific readers for epigenetic DNA modifications on cytosine” are binding signal values, retold here.

Common to all, as to assay: DAPPL (digital affinity profiling via proximity ligation, sequencing); 10 mM Tris-HCl pH 7.5, 50 mM NaCl, 1 mM DTT, 4% glycerol, room temperature, 30 min; GST-TFs on glutathione beads, 16-mer random dsDNA library, 0.1% formaldehyde crosslink after washing; high values mean tight binding
One test deals with T1, FLI1 (Homo sapiens, UniProt Q01543 1-452).
T1 sequence: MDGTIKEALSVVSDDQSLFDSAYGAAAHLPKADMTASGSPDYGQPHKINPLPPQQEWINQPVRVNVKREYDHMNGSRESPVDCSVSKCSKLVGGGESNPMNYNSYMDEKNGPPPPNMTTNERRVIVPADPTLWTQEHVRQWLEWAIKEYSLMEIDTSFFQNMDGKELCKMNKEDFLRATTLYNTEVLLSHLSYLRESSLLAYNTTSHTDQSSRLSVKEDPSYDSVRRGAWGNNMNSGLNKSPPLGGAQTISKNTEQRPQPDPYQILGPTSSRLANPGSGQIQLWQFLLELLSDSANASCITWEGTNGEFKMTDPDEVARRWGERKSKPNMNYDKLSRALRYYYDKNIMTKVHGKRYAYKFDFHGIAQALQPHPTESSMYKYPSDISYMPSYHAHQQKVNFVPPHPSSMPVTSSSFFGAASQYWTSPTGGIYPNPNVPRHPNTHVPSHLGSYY
To be noted: protein: recombinant; tags: N-terminal GST; dsDNA, one strand shown. An outline of the steps: (§1)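 Sequencing on an Illumina NextSeq500 followed washing, crosslinking with 0.1% formaldehyde, proximity ligation (BsaI/T4 ligase, 1 h, 37 °C) and PCR amplification of pools that had been incubated for 30 min at room temperature with 200 nmole of a random double-stranded 16-mer DNA library in Tris/NaCl/DTT/glycerol buffer. Each pool held DNA-barcoded human transcription factors, expressed in yeast as GST fusions and captured on glutathione beads, plus a tag-only sample. Binding signal is a hexamer's read frequency for a factor divided by its frequency in the tag-only sample.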

In a further test the target is T2, ELK1 (Homo sapiens, UniProt P19419 1-428).
T2 sequence: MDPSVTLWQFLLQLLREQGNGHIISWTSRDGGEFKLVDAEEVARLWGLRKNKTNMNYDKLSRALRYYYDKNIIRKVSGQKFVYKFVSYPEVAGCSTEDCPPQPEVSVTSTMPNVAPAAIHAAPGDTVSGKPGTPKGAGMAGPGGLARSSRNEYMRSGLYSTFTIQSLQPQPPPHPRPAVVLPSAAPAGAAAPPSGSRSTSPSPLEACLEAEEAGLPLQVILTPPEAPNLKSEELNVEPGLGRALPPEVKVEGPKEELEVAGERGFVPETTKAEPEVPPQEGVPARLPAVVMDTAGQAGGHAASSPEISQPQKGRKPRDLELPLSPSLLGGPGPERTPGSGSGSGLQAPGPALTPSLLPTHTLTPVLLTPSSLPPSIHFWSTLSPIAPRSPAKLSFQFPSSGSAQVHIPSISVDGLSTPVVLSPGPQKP
Conditions: protein: recombinant; tags: N-terminal GST; dsDNA, one strand shown. An outline of the steps:
as §1

The target in another test is T3, GABPA (Homo sapiens, UniProt Q06546 1-454).
T3 sequence: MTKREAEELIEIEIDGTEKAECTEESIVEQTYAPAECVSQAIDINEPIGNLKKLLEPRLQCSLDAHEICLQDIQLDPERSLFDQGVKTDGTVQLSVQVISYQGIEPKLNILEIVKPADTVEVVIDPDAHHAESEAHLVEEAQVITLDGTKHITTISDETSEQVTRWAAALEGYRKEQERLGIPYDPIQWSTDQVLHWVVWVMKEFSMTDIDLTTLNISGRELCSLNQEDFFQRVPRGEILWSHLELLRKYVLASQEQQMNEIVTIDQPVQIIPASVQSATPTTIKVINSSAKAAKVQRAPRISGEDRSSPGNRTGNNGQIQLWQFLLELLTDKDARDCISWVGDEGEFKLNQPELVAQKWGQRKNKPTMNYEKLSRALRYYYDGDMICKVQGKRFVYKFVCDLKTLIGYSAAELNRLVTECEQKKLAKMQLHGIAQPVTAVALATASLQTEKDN
To be noted: protein: recombinant; tags: N-terminal GST; dsDNA, one strand shown. The gist of the method:
as §1

In the next test the target is T4, ERG (Homo sapiens, UniProt P11308 1-479).
T4 sequence: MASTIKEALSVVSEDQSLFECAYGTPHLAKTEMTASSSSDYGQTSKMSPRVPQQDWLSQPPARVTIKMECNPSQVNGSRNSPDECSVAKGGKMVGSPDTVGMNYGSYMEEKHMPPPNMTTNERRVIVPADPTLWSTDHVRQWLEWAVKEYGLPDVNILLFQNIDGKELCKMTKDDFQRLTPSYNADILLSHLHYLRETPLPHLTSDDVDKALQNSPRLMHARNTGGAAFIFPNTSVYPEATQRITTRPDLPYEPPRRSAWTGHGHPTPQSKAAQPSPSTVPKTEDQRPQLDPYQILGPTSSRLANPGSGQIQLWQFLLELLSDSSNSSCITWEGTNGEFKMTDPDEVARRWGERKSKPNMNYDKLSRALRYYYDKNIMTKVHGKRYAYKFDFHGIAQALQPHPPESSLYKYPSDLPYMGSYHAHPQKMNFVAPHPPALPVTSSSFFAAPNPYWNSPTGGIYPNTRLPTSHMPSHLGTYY
To be noted: protein: recombinant; tags: N-terminal GST; dsDNA, one strand shown. An outline of the steps: as §1

A further test concerns the target ELF1 (Homo sapiens, UniProt P32519 1-619). To be noted: protein: recombinant; tags: N-terminal GST; dsDNA, one strand shown. The gist of the method: as §1
The target in the next test is T5, EHF (Homo sapiens, UniProt Q9NZC4 1-300).
T5 sequence: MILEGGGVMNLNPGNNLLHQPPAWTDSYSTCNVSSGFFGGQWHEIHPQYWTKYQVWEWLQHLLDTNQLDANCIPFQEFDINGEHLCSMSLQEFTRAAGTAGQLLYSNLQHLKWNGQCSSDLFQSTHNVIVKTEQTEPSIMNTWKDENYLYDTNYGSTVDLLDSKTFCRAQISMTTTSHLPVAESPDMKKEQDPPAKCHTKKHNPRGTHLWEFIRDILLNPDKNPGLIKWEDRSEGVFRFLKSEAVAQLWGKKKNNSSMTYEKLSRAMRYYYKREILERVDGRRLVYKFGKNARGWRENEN
To be noted: protein: recombinant; tags: N-terminal GST; dsDNA, one strand shown. An outline of the steps: as §1

Another test concerns the target SPI1 (Homo sapiens, UniProt P17947 1-270). To be noted: protein: recombinant; tags: N-terminal GST; dsDNA, one strand shown. An outline of the steps:
as §1

A further test addresses SPIB (Homo sapiens, UniProt Q01892 1-262). Conditions: protein: recombinant; tags: N-terminal GST; dsDNA, one strand shown. An outline of the steps: as §1
For the next test, the target named is T6, ELK3 (Homo sapiens, UniProt P41970 1-407).
T6 sequence: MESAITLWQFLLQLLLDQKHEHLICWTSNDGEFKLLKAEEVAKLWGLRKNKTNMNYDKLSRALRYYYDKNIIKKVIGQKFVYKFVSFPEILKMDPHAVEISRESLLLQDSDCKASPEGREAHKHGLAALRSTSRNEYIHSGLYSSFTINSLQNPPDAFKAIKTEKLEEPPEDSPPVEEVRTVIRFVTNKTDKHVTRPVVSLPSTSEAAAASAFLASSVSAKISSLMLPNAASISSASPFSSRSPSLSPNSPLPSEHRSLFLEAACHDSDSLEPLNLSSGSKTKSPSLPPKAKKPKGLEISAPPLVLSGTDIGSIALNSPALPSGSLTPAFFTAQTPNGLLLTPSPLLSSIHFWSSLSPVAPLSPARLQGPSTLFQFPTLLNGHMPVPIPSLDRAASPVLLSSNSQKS
To be noted: protein: recombinant; tags: N-terminal GST; dsDNA, one strand shown. An outline of the steps: as §1

The next test has as its target T7, FEV (Homo sapiens, UniProt Q99581 1-238).
T7 sequence: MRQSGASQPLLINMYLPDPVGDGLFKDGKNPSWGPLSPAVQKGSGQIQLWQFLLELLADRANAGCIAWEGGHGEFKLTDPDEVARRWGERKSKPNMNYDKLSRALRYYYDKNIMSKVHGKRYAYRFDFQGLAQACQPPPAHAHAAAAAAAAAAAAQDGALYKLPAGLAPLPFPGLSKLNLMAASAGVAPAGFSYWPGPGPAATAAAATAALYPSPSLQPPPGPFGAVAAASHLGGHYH
To be noted: protein: recombinant; tags: N-terminal GST; dsDNA, one strand shown. An outline of the steps:
as §1

For a further test, the target named is ETV5 (Homo sapiens, UniProt P41161 1-510). Conditions: protein: recombinant; tags: N-terminal GST; dsDNA, one strand shown. The gist of the method:
as §1

A further test deals with HSF1 (Homo sapiens, UniProt Q00613 1-529). To be noted: protein: recombinant; tags: N-terminal GST; chain copies: 3; dsDNA, one strand shown. The gist of the method:
as §1

In a further test the target is T8, SPIC (Homo sapiens, UniProt Q8N5J4 1-248).
T8 sequence: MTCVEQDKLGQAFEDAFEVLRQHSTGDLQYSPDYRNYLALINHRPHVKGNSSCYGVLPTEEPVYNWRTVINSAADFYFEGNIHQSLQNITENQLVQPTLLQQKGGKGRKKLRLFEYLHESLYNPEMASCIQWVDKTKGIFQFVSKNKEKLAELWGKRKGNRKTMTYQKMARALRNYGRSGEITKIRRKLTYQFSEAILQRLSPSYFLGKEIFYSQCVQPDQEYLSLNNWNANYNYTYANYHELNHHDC
To be noted: protein: recombinant; tags: N-terminal GST; dsDNA, one strand shown. An outline of the steps: as §1

A further test deals with ELF4 (Homo sapiens, UniProt Q99607 1-663). To be noted: protein: recombinant; tags: N-terminal GST; dsDNA, one strand shown. The gist of the method:
as §1

For the next test, the target named is T9, ELK4 (Homo sapiens, UniProt P28324-2 1-405).
T9 sequence: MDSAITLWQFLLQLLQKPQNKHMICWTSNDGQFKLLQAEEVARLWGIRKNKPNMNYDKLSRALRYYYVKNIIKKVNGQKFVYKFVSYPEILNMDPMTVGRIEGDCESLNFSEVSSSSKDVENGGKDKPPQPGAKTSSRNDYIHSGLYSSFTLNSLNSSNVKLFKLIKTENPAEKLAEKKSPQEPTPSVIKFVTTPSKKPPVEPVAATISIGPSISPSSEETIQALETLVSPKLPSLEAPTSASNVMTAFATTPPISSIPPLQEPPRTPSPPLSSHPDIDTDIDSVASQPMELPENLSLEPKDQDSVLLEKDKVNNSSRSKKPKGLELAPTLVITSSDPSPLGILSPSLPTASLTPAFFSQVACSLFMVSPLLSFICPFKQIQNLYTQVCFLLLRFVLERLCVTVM
Conditions: protein: recombinant; tags: N-terminal GST; dsDNA, one strand shown. An outline of the steps:
as §1

For the next test, the target named is T10, ETV2 (Homo sapiens, UniProt O00321 1-342).
T10 sequence: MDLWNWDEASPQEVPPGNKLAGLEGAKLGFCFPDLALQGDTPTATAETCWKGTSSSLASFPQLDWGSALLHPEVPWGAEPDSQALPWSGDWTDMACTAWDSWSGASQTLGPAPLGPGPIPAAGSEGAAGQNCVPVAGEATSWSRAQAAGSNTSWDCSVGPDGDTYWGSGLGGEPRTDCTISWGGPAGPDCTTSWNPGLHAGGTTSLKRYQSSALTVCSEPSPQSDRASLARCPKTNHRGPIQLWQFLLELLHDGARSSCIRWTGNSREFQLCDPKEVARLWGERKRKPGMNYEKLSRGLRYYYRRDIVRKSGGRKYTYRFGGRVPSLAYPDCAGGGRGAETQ
Conditions: protein: recombinant; tags: N-terminal GST; dsDNA, one strand shown. The gist of the method:
as §1

Another test addresses CRX (Homo sapiens, UniProt O43186 1-299). To be noted: protein: recombinant; tags: N-terminal GST; dsDNA, one strand shown. The gist of the method:
as §1

A further test has as its target ETV1 (Homo sapiens, UniProt P50549 1-477). Conditions: protein: recombinant; tags: N-terminal GST; dsDNA, one strand shown. An outline of the steps:
as §1

ETV1, sequence (P50549 whole entry): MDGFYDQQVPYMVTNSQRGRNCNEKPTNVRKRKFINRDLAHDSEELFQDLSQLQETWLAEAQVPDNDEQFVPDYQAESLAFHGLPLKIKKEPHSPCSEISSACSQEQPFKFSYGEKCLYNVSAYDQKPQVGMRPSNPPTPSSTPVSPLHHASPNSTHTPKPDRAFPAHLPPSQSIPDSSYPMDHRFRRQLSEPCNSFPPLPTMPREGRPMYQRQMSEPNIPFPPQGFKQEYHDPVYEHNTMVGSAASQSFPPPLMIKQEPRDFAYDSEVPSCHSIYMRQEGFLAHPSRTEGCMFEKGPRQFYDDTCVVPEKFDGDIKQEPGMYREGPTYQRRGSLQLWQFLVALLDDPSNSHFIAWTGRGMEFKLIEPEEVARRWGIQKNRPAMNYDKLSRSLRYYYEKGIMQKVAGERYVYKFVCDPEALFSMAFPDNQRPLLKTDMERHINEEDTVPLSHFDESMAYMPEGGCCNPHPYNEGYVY
HSF1, sequence (Q00613 whole entry): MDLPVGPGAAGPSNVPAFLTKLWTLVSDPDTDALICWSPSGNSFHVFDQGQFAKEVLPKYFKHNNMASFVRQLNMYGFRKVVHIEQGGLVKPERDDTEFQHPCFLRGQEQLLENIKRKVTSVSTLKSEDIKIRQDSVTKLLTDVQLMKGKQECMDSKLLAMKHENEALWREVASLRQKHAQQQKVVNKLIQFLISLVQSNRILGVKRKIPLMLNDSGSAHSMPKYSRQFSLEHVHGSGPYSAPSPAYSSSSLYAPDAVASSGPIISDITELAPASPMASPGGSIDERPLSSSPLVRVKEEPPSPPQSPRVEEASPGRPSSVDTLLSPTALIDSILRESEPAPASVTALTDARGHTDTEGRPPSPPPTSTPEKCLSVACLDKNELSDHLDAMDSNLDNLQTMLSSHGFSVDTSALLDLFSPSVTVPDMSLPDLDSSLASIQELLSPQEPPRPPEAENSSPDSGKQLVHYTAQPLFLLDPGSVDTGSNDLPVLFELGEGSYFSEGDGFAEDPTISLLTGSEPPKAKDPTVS
ETV5, sequence (P41161 whole entry): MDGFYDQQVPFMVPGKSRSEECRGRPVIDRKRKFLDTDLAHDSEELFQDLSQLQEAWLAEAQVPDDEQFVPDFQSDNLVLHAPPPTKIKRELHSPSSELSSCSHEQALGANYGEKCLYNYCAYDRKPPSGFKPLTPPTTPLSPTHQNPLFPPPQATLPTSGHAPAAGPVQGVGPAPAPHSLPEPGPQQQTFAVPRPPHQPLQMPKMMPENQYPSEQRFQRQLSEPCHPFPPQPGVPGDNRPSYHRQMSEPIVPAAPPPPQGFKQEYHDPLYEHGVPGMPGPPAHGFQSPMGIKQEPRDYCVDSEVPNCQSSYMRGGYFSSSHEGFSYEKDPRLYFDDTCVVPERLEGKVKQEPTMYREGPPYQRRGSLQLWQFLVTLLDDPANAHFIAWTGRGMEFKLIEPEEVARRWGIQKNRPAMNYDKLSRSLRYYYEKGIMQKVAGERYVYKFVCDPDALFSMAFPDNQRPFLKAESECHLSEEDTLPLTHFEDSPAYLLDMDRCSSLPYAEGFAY
ELF1, sequence (P32519 whole entry): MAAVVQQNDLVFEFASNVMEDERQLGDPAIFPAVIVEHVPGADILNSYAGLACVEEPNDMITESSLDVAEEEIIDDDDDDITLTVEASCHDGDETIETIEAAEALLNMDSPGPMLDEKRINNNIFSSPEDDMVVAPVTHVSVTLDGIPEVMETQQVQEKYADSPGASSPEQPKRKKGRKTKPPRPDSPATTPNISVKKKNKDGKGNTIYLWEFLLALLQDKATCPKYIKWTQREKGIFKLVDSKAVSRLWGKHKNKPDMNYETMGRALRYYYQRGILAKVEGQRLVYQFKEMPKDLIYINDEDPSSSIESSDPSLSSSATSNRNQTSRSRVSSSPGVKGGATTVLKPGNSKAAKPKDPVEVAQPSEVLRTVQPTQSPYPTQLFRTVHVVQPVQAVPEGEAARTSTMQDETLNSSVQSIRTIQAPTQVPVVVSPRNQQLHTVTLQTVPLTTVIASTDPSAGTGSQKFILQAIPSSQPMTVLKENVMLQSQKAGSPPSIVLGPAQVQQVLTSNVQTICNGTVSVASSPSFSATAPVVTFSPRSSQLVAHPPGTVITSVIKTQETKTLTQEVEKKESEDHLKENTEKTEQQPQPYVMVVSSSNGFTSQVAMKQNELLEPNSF
SPIB, sequence (Q01892 whole entry): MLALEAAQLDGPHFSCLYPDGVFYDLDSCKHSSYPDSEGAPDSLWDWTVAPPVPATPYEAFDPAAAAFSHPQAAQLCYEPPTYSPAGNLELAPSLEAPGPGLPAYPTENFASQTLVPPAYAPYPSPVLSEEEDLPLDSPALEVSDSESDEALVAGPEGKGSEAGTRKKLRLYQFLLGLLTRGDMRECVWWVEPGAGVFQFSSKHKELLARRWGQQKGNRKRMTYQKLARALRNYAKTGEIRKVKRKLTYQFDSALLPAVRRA
CRX, sequence (O43186 whole entry): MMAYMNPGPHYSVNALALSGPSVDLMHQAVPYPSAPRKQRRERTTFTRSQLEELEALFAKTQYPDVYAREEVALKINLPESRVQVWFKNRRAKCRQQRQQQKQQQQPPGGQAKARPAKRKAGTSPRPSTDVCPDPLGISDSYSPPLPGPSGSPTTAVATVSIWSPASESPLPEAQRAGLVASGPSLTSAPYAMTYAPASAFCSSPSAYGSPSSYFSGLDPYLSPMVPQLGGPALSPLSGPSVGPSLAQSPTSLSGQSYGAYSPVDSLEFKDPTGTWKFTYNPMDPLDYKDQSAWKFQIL
ELF4, sequence (Q99607 whole entry): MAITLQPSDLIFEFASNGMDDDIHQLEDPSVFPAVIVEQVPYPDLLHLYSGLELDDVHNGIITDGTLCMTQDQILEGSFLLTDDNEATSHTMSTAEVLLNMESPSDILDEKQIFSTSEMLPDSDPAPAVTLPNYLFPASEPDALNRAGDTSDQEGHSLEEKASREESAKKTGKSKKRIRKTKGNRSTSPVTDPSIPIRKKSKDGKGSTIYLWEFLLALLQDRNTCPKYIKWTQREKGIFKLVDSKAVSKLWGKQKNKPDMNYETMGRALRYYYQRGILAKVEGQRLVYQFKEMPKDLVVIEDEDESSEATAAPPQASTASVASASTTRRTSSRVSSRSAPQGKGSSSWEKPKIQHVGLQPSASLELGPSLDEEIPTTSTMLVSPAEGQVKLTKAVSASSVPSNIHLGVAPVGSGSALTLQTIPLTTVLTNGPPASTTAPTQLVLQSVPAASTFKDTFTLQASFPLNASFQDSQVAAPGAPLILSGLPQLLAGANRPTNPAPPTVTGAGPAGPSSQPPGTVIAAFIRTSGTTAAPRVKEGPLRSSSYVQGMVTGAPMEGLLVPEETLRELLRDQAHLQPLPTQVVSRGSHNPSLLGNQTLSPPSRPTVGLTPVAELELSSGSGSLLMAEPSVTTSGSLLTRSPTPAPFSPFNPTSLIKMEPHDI

On to AGCCTA, for which the binding signal with FLI1 was 1.06 fold enrichment (6-mer frequency, TF over GST control); with ELK1 it was 1.05 fold enrichment (6-mer frequency, TF over GST control); with GABPA, 1.12 fold enrichment (6-mer frequency, TF over GST control); in the test with ERG it was 1.08 fold enrichment (6-mer frequency, TF over GST control); in the test with ELF1, 1.1 fold enrichment (6-mer frequency, TF over GST control); with EHF, 1.04 fold enrichment (6-mer frequency, TF over GST control). Further, the binding signal with SPI1 was 1.02 fold enrichment (6-mer frequency, TF over GST control); with SPIB, 1.02 fold enrichment (6-mer frequency, TF over GST control); with ELK3, 1.12 fold enrichment (6-mer frequency, TF over GST control); with FEV, 1.01 fold enrichment (6-mer frequency, TF over GST control); in the test with ETV5, 1.09 fold enrichment (6-mer frequency, TF over GST control); with HSF1 it was 1.21 fold enrichment (6-mer frequency, TF over GST control). For the same sequence, the binding signal is 1.13 fold enrichment (6-mer frequency, TF over GST control) in the test with SPIC; 1.09 fold enrichment (6-mer frequency, TF over GST control) with ELF4; 1.17 fold enrichment (6-mer frequency, TF over GST control) in the test with ELK4; 1.12 fold enrichment (6-mer frequency, TF over GST control) with ETV2; 1.52 fold enrichment (6-mer frequency, TF over GST control) with CRX; 1.12 fold enrichment (6-mer frequency, TF over GST control) with ETV1.
